# High-throughput results (PubChem BioAssay)
# Only some compounds are listed: those with a hit (about 21% of all), similar ones and a draw of the others.
# Pf growth 96h – Primary qHTS for delayed death inhibitors of the malarial parasite plastid, 96 hour incubation. P. falciparum luciferase reporter growth, 96 h. Potency, µM (doses to about 28.7 µM), inactives show at the highest dose activity change, negative = inhibition, usual class: inhibitors. 320,000 tested, 6.9% active; also: potency is read from the fitted curve at half-maximal effect; % is scaled to controls: 0 for no effect and ±100 for the full control effect
#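 Cell-based qHTS: luciferase-tagged P. falciparum in erythrocytes (2% hematocrit, 0.05% parasitemia final) incubated with compounds for 96 hours, 37 C, 5% CO2; luciferase detection reagent then added and luminescence measured.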
# SARS PLP yeast – qHTS of Yeast-based Assay for SARS-CoV PLP; 330,000 tested, 0.19% active; S. cerevisiae expressing SARS-CoV PLpro, growth rescue; Potency, µM (titrated, usually from 32.9 µM), inactives show top-dose activity, positive = growth rescue, usual class: activators; AID 485353, 2010; calls by dose curve; also: potency is read from the fitted curve at half-maximal effect; 0% is about no effect; nearly all actives have a fitted effect of over 55% in size
# Pf growth 48h – Primary qHTS for delayed death inhibitors of the malarial parasite plastid, 48 hour incubation; P. falciparum luciferase growth in erythrocytes, 48 h; Potency, µM (series often up to 28.7 µM), for inactives: at the top dose activity change, negative = inhibition, most hits filed as inhibitors; 310,000 tested, 5.9% active; AID 504832, 2011; also: potency is read from the fitted curve at half-maximal effect; % is scaled to controls: 0 for no effect and ±100 for the full control effect
#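 Here the parasites carry a stable luciferase gene and grow inside erythrocytes in Albumax-based RPMI medium with compound for one erythrocytic cycle. Activity is scored as loss of luminescent signal.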
# Shiga inhibitor – A qHTS for Small Molecule Inhibitors of Shiga Toxin | inhibition, % at 38.7 µM | Vero cells, Shiga toxin protein synthesis inhibition reporter | 290,000 tested, 9.2% active | AID 2315, 2010; in the data active = inhibition mostly above about 28%, no sharp cut-off; inactive = mostly below about 43%; also: 0% is about no effect
# NS1 inh – qHTS Assay for Inhibitors of Influenza NS1 Protein Function; Potency, µM (series often up to 46.1 µM), for inactives: top-dose activity, positive = more growth; 270,000 tested, 0.4% active; AID 2326, 2010; calls by dose curve; also: potency is read from the fitted curve at half-maximal effect; actives are rising curves; nearly all actives have a fitted effect of over 50% in size
#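 S. cerevisiae expressing influenza A NS1, grown in glucose, washed, then diluted 1:100 into pH 6.0 -URA galactose medium with 23 nl compound. Growth recovery read as OD600; NS1-free strain serves as control.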
# CHX counter – Cycloheximide Counterscreen for Small Molecule Inhibitors of Shiga Toxin | cell reporter, cycloheximide protein synthesis inhibition counterscreen | 300,000 tested, 12% active | max response, %; in the data active = max response mostly above about 13%, no sharp cut-off; inactive = mostly below about 14%; also: read at 38.3 µM for the half of the compounds with a filed dose; 0% is about no effect
# Active calls of the source: *; u = inconclusive; x = not tested or not shown. Unless noted, calls follow the shape of the dose curve; as a rule, active = well fitted inhibition curve with a large enough effect; inconclusive = small, poorly fitted or top-dose-only effect, or another doubt; inactive = no such curve, though single readings can be large or run the other way.
SMILES,Pf growth 96h,SARS PLP yeast,Pf growth 48h,Shiga inhibitor,NS1 inh,CHX counter
Clc1cccc(Cl)c1COn1nnc2ccccc21,u,-3%,x,37,-68%,25*
Cc1c(N2C(=O)CSC2c2ccc(F)cc2)c(=O)n(-c2ccccc2)n1C (stereo not drawn),3%,1%,11%,4,4%,0
O=C(CSc1nnc(CNC(=O)c2cccs2)o1)Nc1ccc(Br)cc1,13µM*,3%,7%,2,-1%,1
COc1ccccc1NC(=O)CSCC(=O)N1c2ccccc2CCc2ccccc21,5.9µM*,9%,u,-12,-42%,-2
Cc1cccnc1NC(=O)Nc1ccc(Cl)cc1,20%,-3%,128%,x,-29%,25*
CC1CCC(NC(=O)CN2C(=O)NC3(CCCCC3C)C2=O)CC1 (stereo not drawn),8%,-6%,u,x,x,x
COC(=O)/C=C1/SC(=NC(=O)c2ccc(F)cc2)NC1=O,-3%,1%,-20%,-18,11%,-2
Clc1cc(Cl)c2nc(N3CCCC3)sc2c1,x,x,x,x,-7%,x
COc1ccc2cc(OCC(=O)NNC(=O)Nc3ccc(F)cc3)ccc2c1,u,2%,14%,19,9%,13
CCc1ccc(NC(=S)NC2CC3CCCC(C2)N3Cc2cccs2)cc1 (stereo not drawn),2.1µM*,0%,u,-11,-2%,1
O=C(c1nc(-c2ccccc2)n(-c2ccccc2)n1)N1CCN(S(=O)(=O)c2ccccc2)CC1,x,0%,9.3µM*,-14,9%,1
CC(C)CC(=O)N/C(N)=N/c1nc2ccccc2o1,201%,0%,292%,103*,-3%,51*
COc1ccc(-c2cc(-c3cccs3)c(C#N)c(SCC(=O)NCc3ccccc3OC)n2)cc1,10µM*,4%,2.3µM*,12,-6%,-1
CN(C)CCNC(=O)Cn1nc(C(F)F)cc1C1CC1,x,5%,21%,12,-10%,4
O=C(CCCOc1ccc(Cl)cc1Cl)NCCc1nnc2ccccn12,u,2%,-53%,19*,0%,15
COc1cccc(/C=N/Nc2nc(Nc3ccc([N+](=O)[O-])cc3)nc(N3CCCC3)n2)c1O,40%,u,u,28,x,11
Cc1ccc(C2NC(=O)c3c(sc4c3CCN(C)C4)N2)s1 (stereo not drawn),u,-6%,-26%,67*,24%,33*
O=C(Nc1cccnc1)c1cccc(-c2cc3ccccc3oc2=O)c1,u,20%,88%,23,4%,12
Nc1ccc2nc(CCCCc3nc4ccccc4[nH]3)[nH]c2c1,u,-3%,u,-5,-7%,-3
CSc1ccccc1OCc1cc(C(=O)NCCn2nc(C)cc2C)no1,8%,-2%,u,6,-23%,11*
Cc1ccc(C)c(NC(=O)c2nc(-c3ccccc3)n(-c3ccccc3)n2)c1,9.3µM*,7%,x,-10,-4%,-1
CCOc1cc(N2CCOCC2)c(OCC)cc1NC(=O)COc1ccc2ccc(=O)oc2c1,28%,9%,10%,-5,0%,-3
COC(=O)C(CCSC)NC(=O)c1cc2c(n(-c3ccccc3)c1=O)CCCC2=O (stereo not drawn),16%,0%,-10%,38,-2%,16*
CCn1cc(CNC(=O)c2cc(COc3ccc(F)cc3Cl)on2)cn1,u,-1%,7%,38,3%,-2
Cc1c(C)n(C)c2ccc(C(=O)Nc3cccc4ccccc34)cc12,u,u,u,24,15%,18
FC(F)(F)c1cccc(NC(=S)NCCc2ccccn2)c1,u,4%,-23%,15,-4%,18
NS(=O)(=O)c1cccc(NC(=O)COc2ccc([N+](=O)[O-])cc2)c1,119%,2%,9.3µM*,11,x,-2
Cc1cc(Nc2ccccc2C(=O)O)n(-c2ccc([N+](=O)[O-])cc2)n1,0%,0%,-7%,10,0%,-4
CCOC(=O)N1CCN(C(=O)CNC(=O)c2ccc(Br)cc2)CC1,u,7%,15%,-23,12%,9
